Tested on: Vero E6 infected with SARS-CoV-2
Assay: inhibition of SARS-CoV-2 cytopathic effect; higher = more antiviral protection, active = above 15
Conditions: 48 h

Measured: inhibition of SARS-CoV-2 cytopathic effect

O=C1CC2(CCCC2)CC(=O)N1CCCCNC[C@H]1COc2ccccc2O1 (racemic)
inactive: 1 nM 2.83% | 8.33 nM -1.41% | 100 nM -1.75% | 833.33 nM -0.98% | 10000 nM -5.48%

Cc1nc(Nc2n[nH]c3c2CN(C(=O)N[C@H](CN(C)C)c2ccccc2)C3(C)C)c2sccc2n1
inactive: 1 nM 3.94% | 8.33 nM -1.34% | 100 nM -3.76% | 833.33 nM -4.38% | 10000 nM -7.39%

C[C@H](CCC(=O)O)[C@H]1CC[C@H]2[C@@H]3C(=O)C[C@@H]4CC(=O)CC[C@]4(C)[C@H]3CC(=O)[C@]12C [dehydrocholate-acid]
inactive: 1 nM -5.5% | 8.33 nM -4.18% | 100 nM -2.25% | 833.33 nM -2.84% | 10000 nM -7.01%

C=C(CC)C(=O)c1ccc(OCC(=O)O)c(Cl)c1Cl [etacrynic-acid]
inactive: 1 nM 1.1% | 8.33 nM 2.25% | 100 nM 2.32% | 833.33 nM 4.17% | 10000 nM -6.97%

CC(C)(C)NC(=O)[C@@H]1CN(Cc2cccnc2)CCN1C[C@@H](O)C[C@@H](Cc1ccccc1)C(=O)N[C@H]1c2ccccc2C[C@H]1O [indinavir]
inactive: 1 nM -3.73% | 8.33 nM -5.87% | 100 nM -9.09% | 833.33 nM -8.27% | 10000 nM -10.5%

CC(CN(C)C)CN1c2ccccc2CCc2ccccc21 (stereo not given) [trimipramine]
inactive: 1 nM -3.96% | 8.33 nM -0.87% | 100 nM -0.5% | 833.33 nM -2.02% | 10000 nM -3.88%

C[C@@H](O[C@H]1OCCN(Cc2nn(P(=O)(O)O)c(=O)[nH]2)[C@H]1c1ccc(F)cc1)c1cc(C(F)(F)F)cc(C(F)(F)F)c1 [fosaprepitant-dimeglumine]
inactive: 1 nM -0.45% | 8.33 nM 3.23% | 100 nM 1% | 833.33 nM -0.01% | 10000 nM -0.52%

CC(C)(C)NCC(O)COc1cccc2[nH]c(C#N)cc12 (stereo not given) [cyanopindolol]
inactive: 1 nM 1.56% | 8.33 nM 1.94% | 100 nM 0.47% | 833.33 nM -2.7% | 10000 nM -1.96%

CCN(CC)CCOCCOC(=O)C(CC)(CC)c1ccccc1 [oxelaidin]
inactive: 1 nM -3.54% | 8.33 nM 0.15% | 100 nM 0.38% | 833.33 nM -0.56% | 10000 nM 0.38%

Cc1nc(Nc2cnn(C3CCNCC3)c2)nc2c1N(C)C(=O)c1cc3ccccc3cc1N2C
active: 10000 nM 48.4%
inactive: 1 nM 2.64% | 8.33 nM -1.33% | 100 nM -2.15% | 833.33 nM 1.63%

CNc1nc(NCc2ccc(NS(C)(=O)=O)cc2Cl)cc(-c2ccccn2)n1
inactive: 1 nM -1.79% | 8.33 nM -3% | 100 nM 0.48% | 833.33 nM -2.53% | 10000 nM 2.16%

CN1CCN(Cc2ccc(-c3cnc4[nH]cc(-c5ccc6[nH]ccc6c5)c4c3)cc2)CC1
inactive: 1 nM 1.32% | 8.33 nM 1.21% | 100 nM 3.09% | 10000 nM -14.8%
active: 833.33 nM 21.6%

Cc1[nH]c2ccc(Cl)cc2c1C1=CCNCC1
inactive: 1 nM 0.44% | 8.33 nM 2.01% | 100 nM -0.51% | 833.33 nM 1.48% | 10000 nM 10.1%

C[N+]1([O-])[C@@H]2CC[C@H]1C[C@@H](OC(=O)C(CO)c1ccccc1)C2 (stereo not given in full) [atropine-oxide]
inactive: 1 nM -2.53% | 8.33 nM -2.05% | 100 nM -1.67% | 833.33 nM -2.02% | 10000 nM -1.76%

N#C[C@@H]1CCCN1C(=O)CNC12CC3CC(CC(O)(C3)C1)C2 [vildagliptin]
inactive: 1 nM 0.17% | 8.33 nM -0.28% | 100 nM -0.35% | 833.33 nM -0.2% | 10000 nM 1.3%

N#C/C(=C\c1ccc(O)c(O)c1)C(=O)OCCc1cccs1
inactive: 1 nM 1.43% | 8.33 nM 1.78% | 100 nM 7.36% | 833.33 nM -1.53% | 10000 nM 1.2%

CCCCCCCCCCCCCCCCCC(=O)OCC(O)CO (stereo not given) [monostearin]
inactive: 1 nM 3.45% | 8.33 nM 0.27% | 100 nM 0.45% | 833.33 nM 0.48% | 10000 nM -0.08%

CNC1CC(c2ccc(Cl)c(Cl)c2)c2ccccc21 (stereo not given) [indatraline]
inactive: 1 nM -0.39% | 8.33 nM 0.4% | 100 nM 0.7% | 833.33 nM -3.42% | 10000 nM -10.8%

Cc1[nH]cnc1-c1ccc(Cl)cc1 [lofemizole]
inactive: 1 nM -0.61% | 8.33 nM -0.4% | 833.33 nM 0.04% | 10000 nM -0.36%
active: 100 nM 150%

COc1ccccc1N1CCN(CCN2C(=O)CC3(CCCC3)CC2=O)CC1
inactive: 1 nM 0.12% | 8.33 nM 1.57% | 100 nM 2.97% | 833.33 nM 1.51% | 10000 nM 0.47%

[N-]=[N+]=CC(=O)CC[C@H](N)C(=O)O [6-diazo-5-oxo-L-norleucine]
inactive: 1 nM 0.69% | 8.33 nM 0.78% | 100 nM 0.86% | 833.33 nM 0.6% | 10000 nM -0.69%

CCC1=C[C@@H]2CN3CCc4c([nH]c5ccccc45)[C@@](C(=O)OC)(C2)[C@@H]13 [catharanthine]
inactive: 1 nM 0.42% | 8.33 nM 0.35% | 100 nM 0.47% | 833.33 nM 0.93% | 10000 nM 2.81%

O=C(O)c1cccnc1Nc1cccc(C(F)(F)F)c1 [niflumic-acid]
inactive: 1 nM 1.14% | 8.33 nM 2.42% | 100 nM -0.03% | 833.33 nM 1.51% | 10000 nM 1.54%

CC(C)[C@@H](CN1CC[C@@](C)(c2cccc(O)c2)[C@@H](C)C1)NC(=O)[C@H]1Cc2ccc(O)cc2CN1
inactive: 1 nM -0.76% | 8.33 nM 1.45% | 100 nM -1.62% | 833.33 nM -1.16% | 10000 nM -4.59%

O=c1nc2ccccc2c2n1CC(CN1CCN(c3ccccc3)CC1)N2 (stereo not given)
inactive: 1 nM 3.05% | 8.33 nM 5.11% | 100 nM 2.83% | 833.33 nM 4.08% | 10000 nM 5.46%

CC(C)N[C@H]1CCn2c(=O)[nH]c3cccc(c32)[C@@H]1O [zilpaterol]
inactive: 1 nM 0.575% | 8.33 nM -0.6% | 100 nM -1.14% | 833.33 nM -1.59% | 10000 nM -2.51%

NC(=O)[C@@H](CC1CC1)[C@@H](CCC(F)(F)F)C(=O)N[C@H]1N=C(c2ccccc2)c2cccc(F)c2NC1=O
inactive: 1 nM -0.36% | 8.33 nM -1.04% | 100 nM -3.47% | 833.33 nM -3.05% | 10000 nM -5.54%

Source: the supplement of paper PMC13380429
